Drawing on PubChem BioAssay (NCI), this text covers growth for 36 compounds.

Values joined by “and” are separate entries in the source; they are usually repeats but may differ in a detail not shown here. Equal values may be shown once. The panel holds about 83,000 compounds, 20% with a hit somewhere; the sample as a whole holds those more often.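 In brief: 96-well plates, 48 h treatment, single concentration, percent growth endpoint.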 A number with no mark means an inactive call. Active and inactive are the calls of the source.

One test has as its system NCI-H460 lung. The test is described as follows: NCI-60 one-dose screen, 48 h (100 = growth as untreated, 0 = no growth, -100 = all killed). As to conditions: 0.01 µM. The protocol:
Growth inhibition of the NCI-H460 human Non-Small Cell Lung tumor cell line is measured as a screen for anti-cancer activity. Cells are grown in 96 well plates and exposed to the test compound for 48 hours. Compounds are tested at a single concentration, which is 10^-5 M for most compounds. The reported endpoint is percent growth (GI% or GIPRCNT), where numbers from 0 - 100% represent growth inhibition, and numbers from -100% - 0 represent cell death. For example, a value of 40 represents 60% growth inhibition. A value of 0 means no net growth occurred over the course of the experiment. A value of -40 indicates 40% of cells at the beginning of the experiment died by the end of the experiment. A value of -100 means all cells are dead at the end of the experiment.
NCI-60 Human Tumor Cell Lines Screen was performed using the standard one-dose NCI protocol, which is described in more detail at https://dtp.cancer.gov/discovery_development/nci-60/default.htm.
Compounds with GIPRCNT values below 10 were considered active. Activity score was based on GIPRCNT using the following formula: […]
Score is 0 for GIPRCNT values of 100 or above, 50 for GIPRCNT values of 0, and 100 for GIPRCNT values of -100.
In the case of `CC(=O)O[C@H]1C(=O)[C@@]2(C)[C@H]([C@H](OC(=O)c3ccccc3)[C@]3(O)C[C@H](OC(=O)[C@H](O)[C@@H](NC(=O)c4ccccc4)c4ccccc4)C(C)=C1C3(C)C)[C@]1(OC(C)=O)CO[C@@H]1C[C@@H]2O`, the growth is 13.8%.

The same test, now with this note: 2.5 µM.
With `CC(=O)O[C@H]1C(=O)[C@@]2(C)[C@H]([C@H](OC(=O)c3ccccc3)[C@]3(O)C[C@H](OC(=O)[C@H](O)[C@@H](NC(=O)c4ccccc4)c4ccccc4)C(C)=C1C3(C)C)[C@]1(OC(C)=O)CO[C@@H]1C[C@@H]2O`, the growth is 3.32% (active).

Staying with this test, now noted: 5 µM.
Turning to `CC(=O)O[C@H]1C(=O)[C@@]2(C)[C@H]([C@H](OC(=O)c3ccccc3)[C@]3(O)C[C@H](OC(=O)[C@H](O)[C@@H](NC(=O)c4ccccc4)c4ccccc4)C(C)=C1C3(C)C)[C@]1(OC(C)=O)CO[C@@H]1C[C@@H]2O`, the growth is 4.65% (active).

The test is the same for the next values; noted with them: 10 µM.
Consider `NCc1c(O)ccc2ccccc12`, for which the growth was 108%.
Same read-out and setting: under `Nc1nc(N)c2cc(Sc3ccc4ccccc4c3)ccc2n1` stands 16.1%; under `CC(=O)O[C@H]1C(=O)[C@@]2(C)[C@H]([C@H](OC(=O)c3ccccc3)[C@]3(O)C[C@H](OC(=O)[C@H](O)[C@@H](NC(=O)c4ccccc4)c4ccccc4)C(C)=C1C3(C)C)[C@]1(OC(C)=O)CO[C@@H]1C[C@@H]2O`, 8.92% (active) and 6.58% (active).
On the same count and under the same terms, next, `O=c1[nH]cc(/C=N\Nc2ccccc2)c(=O)[nH]1`: 47.6%.
On the same count and under the same terms, under `O=Nc1ccc(Nc2ccccc2)cc1` stands 97.8%; under `CCC(=O)Oc1ccc(/C=N/NC(N)=S)nc1`, 52%; under `S=P(N1CC1)(N1CC1)N1CC1`, 116% and 40.2%.
Regarding `COc1ccc(C(C#N)=C2C=CC(=NO)C=C2)cc1`, the growth is 65.8%.
As for `N#C/C(=C/N1C(=O)/C(=C/c2ccc([N+](=O)[O-])cc2)SC1=S)c1nc2ccccc2s1`, the growth is 90.3%.
In the case of `Cc1c(-c2ccccc2)[nH]c2ccccc12`, the growth is 104%.
The same measure, in the same setting: under `CN(C)CCNc1cccc2sc3ccc(O)cc3c(=O)c12` stands 16%.
The same measure, in the same setting: next, `CC1CCC2(C(=O)O)CCC3(C)C(=CCC4C5(C)CC(O)C(O)C(C)(CO)C5C(O)CC43C)C2C1C` (stereo not given): 111%; `Cc1cc(N=C2C=CC(=[N+](C)C)C=C2)c(N)cc1N`: 102%.
Still for that read-out and setting: under `Cc1cc(Cl)ccc1NC(=O)/C(Cl)=C1/Sc2ccccc2NC1=O` stands 99.4%.
For `Cn1c2nc3ccccc3c-2nc2ccccc21`, the growth is 86.9% and 86.5%.
On the same count and under the same terms, under `CN(C)c1ccc(/C=C/c2ccnc3ccccc23)cc1N` stands 77.9%; under `O=C1C(Cl)=C(Cl)C(Cl)(Cl)C(Cl)C1(Cl)Cl` (stereo not given), 118%.
As to `Cn1ncc2cc3c(Nc4ccc(Cl)cc4)cccc3nc21`, the growth was 89.8%.
On the same count and under the same terms, under `COc1cc(N)ccc1Nc1c2ccccc2nc2ccccc12` stands 4.72% (active).
Same read-out and setting: next, `O=S(=O)(c1cc(Cl)ccc1O)c1cc(Cl)ccc1O`: 85.1%.
`Cc1cc(O)c2c(c1O)C(=O)C13C(=C2O)C(=O)C2C(O)C1C1C(O)C3C(=O)C3=C(O)c4c(O)cc(C)c(O)c4C(=O)C321` (stereo not given): the growth is 0.0816% (active).
As to `CCC(C)(c1ccc(O)c(C)c1)c1ccc(O)c(C)c1`, the growth is 97.3%.
On the same count and under the same terms, next, `O=C(O)c1ccccc1.[Ag]`: 100%; `CC[C@@]1(OC(=O)CN(C)C)C(=O)OCc2c1cc1n(c2=O)Cc2cc3c(N)cccc3nc2-1`: -5.75% (active).
With `S=C1SCN(CCc2ccccc2)CN1CCc1ccccc1`, the growth is 108%.
With `O=C(NC(=S)Nc1ccccn1)c1ccccc1`, the growth is 94%.
For `O=C(CNS(=O)(=O)Cc1ccccc1)NNc1ccccc1`, the growth was 29.4%.
Still for that read-out and setting: under `ClCCn1c(CCl)nc2ccc(Cl)cc21` stands 0.311% (active); under `COc1ccc(N)c2c1C(=O)c1ccccc1C2=O`, 98.1%; under `CN(CC(=O)O)c1ccc(/C=C/c2ccnc3ccccc23)cc1`, 94.5%.
Same read-out and setting: next, `O=C1c2cccc3cc([N+](=O)[O-])cc(c23)C(=O)N1CCN1CCCC1`: -28.8% (active); `COc1ccc2c(c1)[nH]c1c(/C=C/c3ccccc3)nccc12`: 56.2%; `O=[N+]([O-])c1cc(S(=O)(=O)Nc2ccccc2)ccc1Cl`: 108%.
The same measure, in the same setting: under `O=C1c2ccccc2CCC1(Br)Br` stands 95%; under `CCOC(=O)[C@]1(Br)CC[C@@]1(Br)C(=O)OCC`, 117%.
For `C=C1N(C)c2ccc(Cl)cc2C1(C)C`, the growth was 39.4%.

Still in this test, the particulars now being: 100 µM.
`S=P(N1CC1)(N1CC1)N1CC1`: the growth is 26.3%.
